High-throughput results (PubChem)
Shown are actives, neighbours in structure and some others; about 3.1% of the full set was active somewhere.
eLon inh = E. coli protease La inhibition; P0A9M0; purified E. coli Lon protease, fluorescence polarization; inhibition, % at 7.94 µM; 360,000 tested, 0.42% active; AID 602123; in the data active = inhibition above about 13%, passing the limit was not always enough
Target sequence (P0A9M0 whole entry, looked up): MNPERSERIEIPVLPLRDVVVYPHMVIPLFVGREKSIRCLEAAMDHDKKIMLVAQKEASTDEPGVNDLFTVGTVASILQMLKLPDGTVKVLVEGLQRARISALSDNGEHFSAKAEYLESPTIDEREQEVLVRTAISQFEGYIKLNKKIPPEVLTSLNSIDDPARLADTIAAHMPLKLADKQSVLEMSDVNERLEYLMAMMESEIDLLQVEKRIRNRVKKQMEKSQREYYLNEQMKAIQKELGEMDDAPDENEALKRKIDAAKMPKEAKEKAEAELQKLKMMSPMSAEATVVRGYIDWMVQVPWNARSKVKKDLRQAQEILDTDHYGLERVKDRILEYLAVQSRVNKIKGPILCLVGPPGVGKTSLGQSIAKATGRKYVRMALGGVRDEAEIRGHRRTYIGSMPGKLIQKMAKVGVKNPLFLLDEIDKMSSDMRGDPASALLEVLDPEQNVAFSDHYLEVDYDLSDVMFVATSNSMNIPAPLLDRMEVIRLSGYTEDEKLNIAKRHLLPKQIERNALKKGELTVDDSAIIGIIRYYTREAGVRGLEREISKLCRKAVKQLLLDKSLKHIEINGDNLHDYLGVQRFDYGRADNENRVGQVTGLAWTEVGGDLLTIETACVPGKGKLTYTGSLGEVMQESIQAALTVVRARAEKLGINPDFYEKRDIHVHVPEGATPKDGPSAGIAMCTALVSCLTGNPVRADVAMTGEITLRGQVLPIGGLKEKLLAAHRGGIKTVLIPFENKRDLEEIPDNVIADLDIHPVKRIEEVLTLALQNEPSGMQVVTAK
Rin1 Abl inh = inhibitors of human Rin1-Abl protein interaction | P00519+Q13671 | TR-FRET Rin1/Abl binding, biochemical | inhibition, % at 7.35 µM | 360,000 tested, 0.4% active | AID 588664; in the data active = inhibition above about 5%, passing the limit was not always enough
pPAFAH inh = pPAFAH (human) enzyme inhibition; Q13093; recombinant pPAFAH, FP-rhodamine probe fluorescence polarization; inhibition, % at 3.39 µM; 330,000 tested, 1.5% active; AID 463082;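 active = inhibition above the mean inhibition across the screen plus 3 SD, cut at about 25% in these data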;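 note: inhibitors block binding of the rhodamine activity-based probe so polarization drops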
PAFAH1B2 inh = inhibitors of human PAFAH1B2; P68402; recombinant PAFAH1B2, FP-rhodamine activity probe, fluorescence polarization; inhibition, % at 3.39 µM; 340,000 tested, 1.2% active;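 active = inhibition above the mean of all tested compounds plus 3 SD, cut at about 24% in these data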
PAFAH1B3 inh = blocks human PAF acetylhydrolase 1B catalytic subunit 3. recombinant PAFAH1B3, FP-rhodamine probe, fluorescence polarization. AID 492972. Q15102. 340,000 tested, 0.28% active. inhibition, % at 3.39 µM;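 active = inhibition above the screen-wide average of all tested compounds plus 3 SD, cut at about 25% in these data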
PAFAH2 inh = inhibitors of human PAFAH2; recombinant PAFAH2, FP-rhodamine activity probe, fluorescence polarization; inhibition, % at 3.39 µM; 340,000 tested, 0.99% active; AID 492956;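 active = inhibition above the mean over all tested compounds plus 3 SD, cut at about 30% in these data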;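 note: inhibitors block probe labeling of enzyme so polarization drops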
pPAFAH confirm = confirmation of human plasma PAF acetylhydrolase (pPAFAH) inhibitors | recombinant pPAFAH, FP-Rh probe fluorescence polarization | AID 463230 | inhibition, % at 3.39 µM | 2,300 tested, 72% active | shares compounds with pPAFAH inh;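 active = mean inhibition of the triplicate above the hit cutoff set for the earlier primary screen, cut at about 25% in these data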
Large screens that a line does not name were inactive (follow-up assays come after a bar, where shown).

O=Cc1nc(-c2ccc(Cl)cc2)n2ccccc12	pPAFAH inh 70.7 | pPAFAH confirm inactive
CCOc1cc(/C=N/NC(=O)C2CCCC2)ccc1OC(C)C	none
S=c1[nH]nc(-c2cc(-c3ccccc3)n[nH]2)n1/N=C/c1ccc(Br)s1	pPAFAH inh 54 | pPAFAH confirm 70
CCOC(=O)C(C(=O)OCC)c1cc(Br)c2noc3c2c1C(=O)c1ccccc1-3	pPAFAH inh 70.0 | pPAFAH confirm inactive
C[N+](=O)C1C(=O)Nc2ccccc21 (stereo unspecified)	none (no result: Rin1 Abl inh, pPAFAH inh, PAFAH1B2 inh, PAFAH1B3 inh, PAFAH2 inh)
COc1ccccc1/C=C/C=N/n1c(-c2ccco2)n[nH]c1=S	none
CC(=O)Nc1ccc(S(=O)(=O)Nc2nc3ccccc3nc2Nc2ccc(N)cc2)cc1	pPAFAH inh 38.0 | pPAFAH confirm inactive
COc1ccc(C2CC(c3cccs3)=NN2C(=O)CSc2nc(=O)n3cc(C)ccc3n2)cc1 (stereo unspecified)	none
NS(=O)(=O)c1ccc(CNC(=O)Cc2cccs2)cc1	pPAFAH inh 35 | pPAFAH confirm inactive
CCOc1ccc(-c2ccc(/C=C3/C(=N)N4C(C)=CSC4=NC3=O)o2)c([N+](=O)[O-])c1	pPAFAH inh 45 | pPAFAH confirm 37
CC(C)(C)c1ccc(Oc2cccc(C3CC(=O)C(C4NCCc5ccccc54)C(=O)C3n3cncn3)c2)cc1 (stereo unspecified)	pPAFAH inh 41.3 | pPAFAH confirm inactive
O=C(Nc1cccc(S(=O)(=O)Nc2ccc(Cl)cc2)c1)c1ccc(Cl)nc1	pPAFAH inh 40.5 | pPAFAH confirm 34.4
CCOC(=O)N1CCC(NC(=O)CC2C(=O)NCCN2Cc2ccccc2F)CC1 (stereo unspecified)	pPAFAH inh 49 | pPAFAH confirm inactive
O=C(Oc1ccnc2cc(Cl)ccc12)N1CCOCC1	pPAFAH inh 39.6 | pPAFAH confirm 37.2
O=C(COC(=O)c1c2c(nc3ccccc13)/C(=C\c1ccco1)CC2)NC1CCCC1	none (no result: pPAFAH inh)
COc1cccc(/C=C2/Sc3ccc(C(=O)NCCN4CCCCCC4)cc3NC2=O)c1	pPAFAH inh 37 | pPAFAH confirm 44
COc1ccc(Br)cc1/C=N/Nc1cccc(C(=O)O)c1	none
O=C1C=C(Nc2ccccc2)C(=O)c2ccccc21	none
C[C@@H](NC(=O)c1nc[nH]c1C(=O)N[C@@H](CCCCNC(=O)OC(C)(C)C)C(=O)OC(C)(C)C)c1ccccc1	pPAFAH inh 35.5 | pPAFAH confirm 30.2
CC(=O)N1c2ccc(S(=O)(=O)N3CCC(C(=O)Nc4cccc(Cl)c4)CC3)cc2CC1C (stereo unspecified)	pPAFAH inh 38.6 | pPAFAH confirm inactive
Cc1ccc(NC2=C(NCCO)C(=O)c3ccccc3C2=O)cc1	none
COC(=O)/C(C(C)=O)=C(\C=C\N(C)C)N(C)C	none
S=c1[nH]nc(-c2cc(-c3ccccc3)n[nH]2)n1/N=C/c1c(Cl)cccc1Cl	none
Cc1cccc(N(C)S(=O)(=O)c2c(C)noc2C)c1	none
COc1cccc(NC(=O)CN(C)C(=O)CNC(=O)c2ccc(Oc3ccccc3)cc2)c1	none
CCOc1ccc(NC(=O)c2ccc3c(c2)OCCO3)cc1S(=O)(=O)N(CC)CC	none
CC(C)(C)OC(=O)N1CCC(Cc2cc(-c3cccnc3)no2)(C(=O)O)CC1	none
N#CC1=C(N)n2c(s/c(=C\c3ccco3)c2=O)=C(C#N)C1c1ccco1 (stereo unspecified)	pPAFAH inh 53 | pPAFAH confirm inactive
